Among all 17,000 compounds or so, about 260 (1.5%) were called active.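 Rule for the calls: active = spot fluorescence over background with P-value below 7% in all four replicate spots, showing protein binding; inactive = the rest.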 Many of the other results were omitted from the sample, so actives are more common in it than they were.
Target: Myc proto-oncogene protein (Homo sapiens) (UniProt P01106)
Assay: binders of human c-Myc, primary screen, biochemical, small molecule microarray, anti-His fluorescence (AID 624141)
Conditions: His-c-Myc binding

Myc proto-oncogene protein (Homo sapiens), sequence (P01106 whole entry, looked up): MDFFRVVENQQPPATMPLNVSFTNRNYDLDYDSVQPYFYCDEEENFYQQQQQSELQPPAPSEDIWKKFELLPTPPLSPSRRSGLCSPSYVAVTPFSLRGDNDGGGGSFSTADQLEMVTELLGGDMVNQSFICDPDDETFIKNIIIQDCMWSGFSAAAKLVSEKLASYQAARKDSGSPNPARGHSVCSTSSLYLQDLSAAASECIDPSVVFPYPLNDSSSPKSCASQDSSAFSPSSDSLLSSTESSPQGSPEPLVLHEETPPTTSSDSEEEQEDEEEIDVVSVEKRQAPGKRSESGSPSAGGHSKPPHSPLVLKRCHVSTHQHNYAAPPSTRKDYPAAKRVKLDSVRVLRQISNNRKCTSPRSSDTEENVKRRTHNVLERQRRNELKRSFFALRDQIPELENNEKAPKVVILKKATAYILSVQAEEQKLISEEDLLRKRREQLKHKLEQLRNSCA

| SMILES | outcome |
| --- | --- |
| COc1ccccc1NC(=O)CNC(=O)c1ccc(C)cc1 | inactive |
| COc1cc(/C=C/C(=O)O[C@@H]2O[C@H](CO[C@@H]3O[C@H](CO)[C@@H](O)[C@H](O)[C@H]3O)[C@@H](O)[C@H](O)[C@H]2OC(=O)/C=C/c2cc(OC)c(O)c(OC)c2)cc(OC)c1O | inactive |
| C[C@H](CO)N1C[C@H](C)[C@@H](CN(C)S(=O)(=O)c2cn(C)cn2)OCCCC[C@H](C)Oc2ccc(NC(=O)Cc3ccccc3)cc2C1=O | inactive |
| O=C1O[C@@H](c2ccccc2)[C@@H](c2ccccc2)N2[C@@H](c3ccc(O)cc3)[C@]3(C(=O)Nc4ccccc43)[C@@H](C(=O)O)[C@H]12 | inactive |
| C[C@@H]1CN([C@@H](C)CO)C(=O)Cc2cc(NC(=O)Nc3ccc(F)cc3)ccc2O[C@@H]1CN(C)C | inactive |
| O=C(CN1CCOCC1)Nc1ccc(S(=O)(=O)N2CCCC2)cc1 | inactive |
| O=C1O[C@@H](c2ccccc2)[C@@H](c2ccccc2)N2[C@@H](c3ccccc3OCCO)[C@]3(C(=O)Nc4ccccc43)[C@@H](C(=O)N3CCCCCCC3)[C@H]12 | active |
| C[C@@H]1CN([C@@H](C)CO)C(=O)Cc2cc(NC(=O)CCN3CCOCC3)ccc2O[C@@H]1CN(C)C(=O)Nc1cccc2ccccc12 | inactive |
| Cc1ccc(C(=O)CSc2nsc3sc(C(=O)c4ccc(C)cc4)c(N)c23)cc1 | inactive |
| C[C@@H]1CN([C@H](C)CO)C(=O)CCCn2nncc2CO[C@@H]1CN(C)Cc1ccc2c(c1)OCCN2C | inactive |
| Cc1cc2c(=O)n(C)c(SCC(=O)c3cc4ccccc4o3)nc2s1 | inactive |
| CCCCc1nn(-c2ccccc2C(F)(F)F)c(=O)n1Cc1ccc(-c2ccccc2S(=O)(=O)NC(=O)c2sccc2C)cc1 | active |
| Cc1cc(C(=O)Nc2cccc3c2O[C@@H](CN(C)Cc2ccc4c(c2)OCO4)[C@@H](C)CN([C@@H](C)CO)C3=O)n(C)n1 | inactive |
| O=C(NCc1ccccc1)C1=C[C@H](C2CC2)C[C@H](OCc2ccc(CO)cc2)O1 | inactive |
| C[C@@H]1CN([C@H](C)CO)C(=O)Cc2cc(NC(=O)C3CC3)ccc2O[C@H]1CN(C)Cc1ccc(Cl)c(Cl)c1 | active |
| Cc1noc(C)c1NC(=O)Nc1ccc2c(c1)CC(=O)N([C@@H](C)CO)C[C@@H](C)[C@@H](CN(C)C(=O)NC(C)C)O2 | inactive |
| C[C@@H]1CCCCO[C@@H](CN(C)C(=O)CCC(F)(F)F)[C@@H](C)CN([C@H](C)CO)C(=O)c2cc(NC(=O)CCC(F)(F)F)ccc2O1 | inactive |
| CC(C)NC(=O)N(C)C[C@H]1OCCCC[C@@H](C)Oc2ccc(NC(=O)Nc3cccc4ccccc34)cc2C(=O)N([C@H](C)CO)C[C@@H]1C | inactive |
| C[C@H](CO)N1C[C@H](C)[C@H](CN(C)C(=O)CCC(F)(F)F)OCCCC[C@H](C)Oc2ccc(NS(C)(=O)=O)cc2C1=O | active |
| C[C@H]1CN([C@@H](C)CO)C(=O)c2cc(NC(=O)Cn3cnnn3)ccc2O[C@H]1CN(C)C(=O)NC1CCCCC1 | inactive |
| C[C@@H]1CN([C@H](C)CO)C(=O)CCCn2cc(nn2)CO[C@@H]1CN(C)C(=O)Nc1ccc(-c2cccs2)cc1 | inactive |

From PubChem BioAssay AID624141 (Broad Institute, 2012)
